Records with an inconclusive call do not appear. Activity calls are given as the source filed them. Calls come from the whole dose curve; as a rule, active = well fitted cell-killing curve with a large enough effect in the repeat runs; inconclusive = weak or mixed curves; inactive = flat fitted curve, though single readings scatter. Where a SMILES comes first, the peptide text is derived from it.
% is set by controls: 0 for no effect and ±100 for the full control effect.

The nature of this assay: qHTS assay to identify small molecule antagonists of the estrogen receptor beta (ER-beta) signaling pathway - cell viability counter screen (AID 1259382). Note: nearly all actives have a fitted effect of over 55% in size. The settings on record: ER-beta-UAS-bla HEK293T viability, CellTiter-Glo luminescence, 16 h; series mostly up to 92.4 µM; activity change, negative = cytotoxicity: at the top concentration. The text has this: U.S. Tox21 Program National Center for Advancing Translational Sciences [NCATS] NIH Chemical Genomics Center [NCGC] U.S. Environmental Protection Agency [EPA] National Institutes of Environmental Health Sciences [NIEHS] National Toxicology Program [NTP] U.S. Food and Drug Administration [FDA] Tox21 Assay Overview: Estrogen receptor (ER), a nuclear hormone receptor, plays an important role in development, metabolic homeostasis and reproduction. Two subtypes of ER, ER-alpha and ER-beta, have similar expression patterns with some uniqueness in both types. Endocrine disrupting chemicals (EDCs) and their interactions with steroid hormone receptors like ER causes disruption of normal endocrine function. To identify the compounds that inhibit ER signaling, an ER-beta-UAS-bla GripTite cell line (Life Technologies, Madison, WI, USA) containing a beta-lactamase reporter gene under the control of an UAS response element was used to screen Tox21 10K compound library. The cytotoxicity of the Tox21 compound library against the ER-beta-bla cell line was tested in parallel by measuring the cell viability using CellTiter-Glo assay in the same wells.
Tox21 Assay Protocol Summary: ER-beta-UAS-bla HEK293T cells were dispensed at 2,000 cells/4 uL of assay medium containing 2% charcoal stripped FBS per well into black wall/clear-bottom 1536-well plates using a Multidrop Combi (ThermoFisher Scientific, Waltham, MA) dispenser. After the assay plates were incubated at a 37C and 5% CO2 for 6 hr, 23 nL of compounds dissolved in DMSO, positive controls or DMSO only was transferred to the assay plate by a Pintool station (Kalypsys, San Diego, CA), followed by addition of 1 uL (1nM as final concentration) of 17-beta-estradiol (E2) in assay medium using a Flying Reagent Dispenser (FRD, Aurora Discovery, San Diego, CA). The plates were incubated at 37C and 5% CO2 for 16 hr. Then 1 uL of LiveBLAzer B/G FRET substrate was added using a Flying Reagent Dispenser, the plates were incubated at room temperature for 2 hours, and fluorescence intensity was measured by an Envision plate reader (PerkinElmer, Shelton, CT). For cell viability readout that measures cytotoxicity, 4 uL/well of CellTiter-Glo reagent was added into the assay plates using a FRD. After 30 min incubation at room temperature, the luminescence intensity in the plates was measured using a ViewLux (PerkinElmer) plate reader.
(In general: Quantitative high-throughput screening tests each substance at several concentrations.)
As for `O=C[O][Al]([O]C=O)[O]C=O`, the “activity change, negative = cytotoxicity” value was 9.34% (inactive).
Regarding `OC1OCCOC1O` (stereo not given), the “activity change, negative = cytotoxicity” value is 13.1% (inactive).
In the case of `c1ccc2c(CC3=NCCN3)cccc2c1` it was -2.16% [at 42.5 µM] (inactive).
Take `Cc1cccc(Cl)c1`: the “activity change, negative = cytotoxicity” value is 0% (inactive).
Consider `CSc1cnccn1`, for which the “activity change, negative = cytotoxicity” value was 6.48% (inactive).
In the case of `CC1CCc2c(N3CCC(O)CC3)c(F)cc3c(=O)c(C(=O)O)cn1c23` (stereo not given), the “activity change, negative = cytotoxicity” value was -1.74% [at 42.5 µM] (inactive).
In the case of `C=C(C)c1cccc(C(C)(C)N=C=O)c1` it was -0.518% (inactive).
In the case of `Cc1c(NC(=O)c2cccnc2)c(=O)n(-c2ccccc2)n1C` it was 2.07% [at 42.5 µM] (inactive); in that of `CC/C(C)=N\O[Si](C)(O/N=C(\C)CC)O/N=C(\C)CC`, -0.0707% (inactive); in that of `CC(=O)Nc1ccc(OC(=O)c2ccccc2OC(C)=O)cc1`, -5.85% [at 42.5 µM] (inactive).
Then `CCC(C)C(=O)OCCc1ccccc1` (stereo not given), with 2.88% (inactive).
Regarding `COS(=O)(=O)O`, the “activity change, negative = cytotoxicity” value was -0.366% (inactive).
For `CC(C)C1OCCN1CCOC(=O)NCCCCCCNC(=O)OCCN1CCOC1C(C)C` (stereo not given), the “activity change, negative = cytotoxicity” value was 5.05% (inactive).
Then `CCCCCCCCCCCCCCC(=O)NC(CO)CCCCCCCCCCCCCC` (stereo not given), with 0.696% (inactive); and `C=CC(=O)CCCCC`, with 11.7% (inactive); and `OCC(O)CN1CCN(c2ccccc2)CC1` (stereo not given), with 1.04% [at 42.5 µM] (inactive).
Then `O=C(CN1CCNCC1)NC1CCCCC1`, with 13.2% [at 42.5 µM] (inactive).
Then `CCN1CCCC1CN` (stereo not given), with 4.7% [at 42.5 µM] (inactive); and `CC(C)COC(=O)c1ccccc1`, with -12.2% (inactive).
As for `CC(=O)N[C@@H](CO)C(=O)N[C@@H](CC(=O)O)C(=O)N[C@@H](CCCCN)C(=O)N1CCC[C@H]1C(=O)O` (Ac-SDKP-OH), the “activity change, negative = cytotoxicity” value is 6.53% [at 42.5 µM] (inactive).
Then `C=CCOC(=O)CCCCCC`, with 3.58% (inactive); and `O=C1c2ccccc2C(=O)c2cc(Cl)ccc21`, with 1.86% [at 8.39 µM] (inactive); and `C=C(C)C1CC=C(C)C(=O)C1` (stereo not given), with -2.16% (inactive).
In the case of `O/N=C/C=N/O` it was 1.14% (inactive); in that of `CO[Si](CCCn1c(=O)n(CCC[Si](OC)(OC)OC)c(=O)n(CCC[Si](OC)(OC)OC)c1=O)(OC)OC`, -1.01% [at 42.5 µM] (inactive).
In the case of `C=CC(=O)OCC1CCCO1` (stereo not given) it was 1.34% (inactive).
For `CCCCCC/C=C/C(=O)OC`, the “activity change, negative = cytotoxicity” value was -2.89% (inactive).
For the compound `CC(CO)(CO)CO`, the “activity change, negative = cytotoxicity” value was 6.77% (inactive).
Then `COC(=O)c1ccccc1C(=O)O`, with 0.0313% (inactive); and `CC12CCC(C1)C(C)(C)C2O` (stereo not given), with -3.38% (inactive); and `OCC1(CO)COCOC1`, with 3.95% (inactive).
As for `COC(=O)/C=C\C(=O)O`, the “activity change, negative = cytotoxicity” value was 8.07% (inactive).
For the compound `CC(C)(C)NC[C@H](O)COc1cccc2c1CCCC2=O`, the “activity change, negative = cytotoxicity” value is -1.26% [at 42.5 µM] (inactive).
In the case of `CCCC(CC)c1ccccc1` (stereo not given) it was 17.5% (inactive); in that of `CCCCCCCCCCCCCCCCCC#N`, 4.44% (inactive); in that of `C=C(C)[C@@H]1CC=C(C)CC1`, 7.41% (inactive).
Then `COc1cc2c(cc1OC)CN(C(=O)[C@H](C)N[C@@H](CCc1ccccc1)C(=O)O)[C@H](C(=O)O)C2`, with -0.489% [at 42.5 µM] (inactive).
Consider `CC(=O)O[Si](C)(OC(C)=O)OC(C)=O`, for which the “activity change, negative = cytotoxicity” value was 6.7% (inactive).
`Cc1c(N)cccc1Cl`: the “activity change, negative = cytotoxicity” value was -4.36% (inactive).
For `Cc1cc(-c2ccccc2)nnc1NCCN1CCOCC1`, the “activity change, negative = cytotoxicity” value was -2.17% [at 42.5 µM] (inactive).

Values taken from PubChem BioAssay (Tox21).
